# Dicer processing: inhibitors of Dicer pre-microRNA processing, primary screen, biochemical, cat-ELCCA, chemiluminescence; Endoribonuclease Dicer (Homo sapiens), Q9UPY3; cat-ELCCA pre-miR-21 Dicer processing; active compounds read high; z-score at 25 µM; actives 6% (n = 47,000); AID 1347074, 2019; in the data active means z-score above about 3, passing the limit was not always enough;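 further: plate controls were vehicle for no effect and no enzyme for full effect; higher signal means more uncleaved substrate so more Dicer inhibition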
# * marks the source's active call; other numbers are inactive results. The entries come from a sample that favours hits as a whole.
SMILES,Dicer processing
Cc1ccc(S(=O)(=O)Nc2cc(S(=O)(=O)c3ccc(C)cc3)c(O)c3ncccc23)cc1,-1.26
CSCCn1c(C(C)(C)C)cc(C(=O)O)c1C,-0.45
CCc1ccc(C(=O)/C=C\Nc2ccc(Cl)cn2)cc1,-0.39
CCOC(=O)C(c1ccccc1)C(Nc1ccc(Cl)c(Cl)c1)c1ccccn1 (centres undefined),-0.86
CCCCCSc1nnc(N)s1,4.61*
COC(=O)C1C2C=CC3(CN(C(C)C)C(=O)C13)O2 (centres undefined),0.21
O=C(CCCN1CCC(O)(c2cccc(C(F)(F)F)c2)CC1)c1ccc(F)cc1,-1.63
COc1ccc(-c2cc(OC(=O)c3cccc(Br)c3)c3c(C)oc(C)c3c(=O)c2)cc1,2.69
C=CCN=C1NC(=O)C(CC(=O)Nc2ccc(Cl)cc2)S1 (centres undefined),-0.91
COC(=O)CCc1nc2ccccc2nc1OC,3.49*
CCOC(=O)/C(C#N)=C/Nc1ccccc1SC,0.79
CC(C)S(=O)(=O)c1csc(NC(=O)N=S(C)(=O)c2ccc(Cl)cc2)c1Cl (centres undefined),-0.93
COc1cccc(C2Nc3ccc(C)cc3-c3cc(C)nn32)c1O (centres undefined),3.04*
O=C(c1ccncc1)N(c1ccc2oc(=O)sc2c1)S(=O)(=O)c1cccs1,5.53*
Cc1cc2c(cc1C)NC(c1ccc([N+](=O)[O-])o1)C1=C(CC(C)(C)CC1=O)N2 (centres undefined),2.09
CC1(C)CC(=O)C2=C(C1)N1C(=C(C#N)C2c2ccccc2F)N=C(N)c2ccccc21 (centres undefined),3.19*
Cc1cc(NNS(=O)(=O)c2cc(C(F)(F)F)cc(C(F)(F)F)c2)nc2c1c(C)nn2C,0.4
O=S(=O)(Nc1cccc2cccnc12)c1ccccc1,7.72*
CCOc1cc(-c2ccccc2)nc(SCc2c(F)cccc2Cl)n1,1.05
Cc1ccc(NC(=S)Nc2ccccc2N)c(C)c1,6.95*
CCOC(=O)C1=C(C(=O)OCC)SC(=C2C(=S)C(C)(C)Nc3ccc(C)cc32)S1,1.74
Cc1cccn2cc(-c3cccc(S(=O)(=O)N4CC(C)CC(C)C4)c3)nc12 (centres undefined),0.16
O=C(C1=NNCC1c1c2ccccc2cc2ccccc12)c1ccc(Br)cc1 (centres undefined),-0.74
COC1=C(OC)C2(C=CC1=O)CC(C)(C)N=C2SC (centres undefined),1.08
CNC(=S)N(CCS(=O)(=O)c1ccc(Cl)cc1)Cc1cccs1,3.2*
SMILES,Dicer processing
CCOC(=O)c1c(C)csc1NC(=O)/C(C#N)=C/c1ccc(O)cc1,0.68
CCN(CC)CC(=O)N1c2ccccc2Sc2ccccc21,1.62
CCCN1C(=O)C2(/C(=C(/O)c3ccc(OC)cc3)C(=O)C(=O)N2CCCN(C)C)c2ccccc21 (centres undefined),1.33
CCCN1C(=O)C2(/C(=C(/O)c3ccc(F)cc3)C(=O)C(=O)N2CCN(C)C)c2ccccc21 (centres undefined),2.28
Cc1ccc(S(=O)(=O)Nc2nc3cc(C)c(C)cc3s2)cc1,-1.49
Cc1nc(N)sc1-c1csc(Nc2ccc(Br)cc2)n1,-1.58
COC(=O)C1=C(C)NC2=C(C(=O)CC(c3ccc(Cl)cc3)C2)C1c1ccccc1Cl (centres undefined),3.39*
Cn1nc([N+](=O)[O-])nc1Sc1ccccn1,1.42
Nc1c(-c2ccc(Cl)cc2)cnc2c(-c3ccccc3)cnn12,3.14*
COc1ccc(C2CC(=O)C3=C(C2)NC(C)=C(C(=O)OC(C)C)C3c2ccc(N(C)C)cc2)cc1 (centres undefined),3.76*
Cc1cc(NC(=O)CSc2nccc(=O)[nH]2)no1,-1.75
NC(=O)c1c(NC(=O)c2ccccc2C(=O)O)sc2c1CCCC2,0.5
O=C(NCCc1ccccc1)c1cnn2c1NC(c1ccc(Br)cc1)CC2C(F)(F)F (centres undefined),-0.32
Cc1cc(NS(=O)(=O)c2ccc(Nc3nc(-c4c(C)nc5ccccn45)cs3)cc2)no1,3.48*
CCOC(=O)Nc1nc2ccccc2[nH]1,-1
CN1C(=O)CC(c2ccsc2)Sc2ccccc21 (centres undefined),0.73
Cc1noc(C)c1S(=O)(=O)Oc1ccccc1N1CCOCC1,0.24
CCOC(=O)C(O)(NC(=O)c1ccccc1C)C(F)(F)F (centres undefined),2.57
C=CCSC(=NC#N)S/C=C/C(=O)c1ccc(Br)cc1,-1.85
O=C(c1cc2nc(-c3cccs3)cc(C(F)(F)F)n2n1)N1CCCC1,-0.17
Oc1ccccc1C1=Nn2c(nnc2-c2ccccc2)SC1,0.73
COc1cc(NC(=O)Cn2cnc3c2c(=O)n(C)c(=O)n3C)c(OC)cc1Cl,-0.83
CCCCOC(=O)CCc1nc2ccccc2[nH]c1=O,0.6
CCN(C(=O)c1cccnc1OCC(F)(F)F)c1ccc(Cl)cc1,-6.38
CC1=C(C#N)C(c2ccccc2)C2=C(CC(c3ccccc3)CC2=O)N1 (centres undefined),0.17
SMILES,Dicer processing
Cc1nnc2n1NC(c1ccc(Cl)cc1)C(C(=O)NCC1CCCO1)S2 (centres undefined),2.39
COc1ccc(SCc2nsc(Sc3ccc(OC)cc3)n2)cc1,-1.11
O=C1CN(CC(=O)N2CCN(c3ccc(F)cc3)CC2)c2ccccc2O1,-3.16
O=C(O)CC(Cc1ccccc1)C(=O)O (centres undefined),-0.84
O=C(O)c1c(-c2ccccc2)c2oc3ccccc3c2[nH]c1=O,4.37*
Cc1ccc(-c2nc(NC(=O)CSc3nnc4ccccn34)ns2)cc1,1.57
COc1ccc(C(=O)Nn2c(C)cc(=O)cc2C)cc1,-0.53
Cn1c(=O)c2c(nc(N3CCCCC3)n2Cc2ccc(Cl)cc2)n(C)c1=O,0.07
COc1ccc(O)c(C2=NN3C(C2)c2ccccc2OC3c2ccccc2)c1 (centres undefined),8.34*
CCOC(=O)Cc1nc2ccccc2[nH]1,2.82
N/C(=N\OC(=O)Nc1ccccc1)c1nccnc1Oc1cccc(C(F)(F)F)c1,-2.7
Cc1nn(C)c2sc(C(=O)NN)cc12,-0.22
COc1cc2nc(-c3ccc(OC(C)=O)cc3)oc(=O)c2cc1OC,1.41
O=C(CCCN1CCN(c2ccccn2)CC1)c1ccc(F)cc1,1.25
CC1=C(C(=O)OCc2ccccc2)C(c2ccccc2)C2=C(CC(C)(C)CC2=O)N1 (centres undefined),-0.61
COc1ccc(Oc2c([N+](=O)[O-])c(C)nn2C)cc1,-1.52
Nc1ccc(-c2nc3ccc(C(=O)O)cc3s2)cc1,0.3
COc1ccc(C2CC(C(F)(F)F)n3ncc(C(=O)NCC4CCCO4)c3N2)cc1OC (centres undefined),-0.63
